Here are results for eleven compounds from ChEMBL document CHEMBL3988442, “University of Dundee, Small-Polar-MMV Screening Library” (2021).

What all share (design): scale not given: direction of the effect not stated beside the values
Assay [1] addresses Protein translocase subunit SecA (Escherichia coli (strain K12)) (UniProt P10408). In words: Assay to Identify E. coli SecA ATPase Inhibitors. Type of assay: functional. Conditions: 30 µM.
The target in assay [2] is T1, Ubiquitin-activating enzyme e1, putative (Leishmania donovani (strain BPK282A1)) (UniProt E9BSI1).
T1 sequence (whole entry): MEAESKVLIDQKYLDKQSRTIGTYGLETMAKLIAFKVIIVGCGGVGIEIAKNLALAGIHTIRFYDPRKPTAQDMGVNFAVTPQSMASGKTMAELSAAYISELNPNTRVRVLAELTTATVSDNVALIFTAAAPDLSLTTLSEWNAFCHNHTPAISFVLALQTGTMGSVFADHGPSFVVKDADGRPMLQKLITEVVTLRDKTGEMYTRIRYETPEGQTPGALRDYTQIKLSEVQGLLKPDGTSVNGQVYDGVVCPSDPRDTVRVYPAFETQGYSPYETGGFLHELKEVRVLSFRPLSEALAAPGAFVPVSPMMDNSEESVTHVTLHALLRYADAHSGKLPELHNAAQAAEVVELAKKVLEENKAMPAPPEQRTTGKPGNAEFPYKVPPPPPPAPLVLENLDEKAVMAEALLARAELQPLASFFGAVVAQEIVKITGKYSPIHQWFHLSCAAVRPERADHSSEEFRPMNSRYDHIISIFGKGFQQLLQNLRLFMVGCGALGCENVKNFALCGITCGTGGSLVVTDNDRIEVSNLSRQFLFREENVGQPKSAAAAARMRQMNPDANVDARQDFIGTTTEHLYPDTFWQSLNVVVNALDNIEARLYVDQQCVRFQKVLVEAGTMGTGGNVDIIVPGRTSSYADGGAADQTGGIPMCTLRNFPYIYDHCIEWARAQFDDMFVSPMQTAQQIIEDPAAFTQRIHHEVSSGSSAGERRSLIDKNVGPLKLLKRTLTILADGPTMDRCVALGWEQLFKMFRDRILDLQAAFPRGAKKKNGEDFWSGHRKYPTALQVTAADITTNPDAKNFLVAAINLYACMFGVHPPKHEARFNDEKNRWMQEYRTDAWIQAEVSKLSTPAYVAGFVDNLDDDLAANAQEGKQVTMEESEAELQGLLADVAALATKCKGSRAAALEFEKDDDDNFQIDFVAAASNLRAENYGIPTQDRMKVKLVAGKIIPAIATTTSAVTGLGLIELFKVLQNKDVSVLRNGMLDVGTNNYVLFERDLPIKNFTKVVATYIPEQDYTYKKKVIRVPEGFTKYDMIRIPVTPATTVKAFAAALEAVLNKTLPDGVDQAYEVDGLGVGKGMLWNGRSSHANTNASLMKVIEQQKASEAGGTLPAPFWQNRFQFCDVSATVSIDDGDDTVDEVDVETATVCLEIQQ
Briefly: Leishmania donovani Ubiquitin Activating Enzyme (LdE1). Type of assay: functional. The following applies: 30 µM.

Assay [3] concerns the target AMP-activated protein kinase, AMPK (Homo sapiens) (UniProt P54646+O43741+P54619+Q9UGJ0+Q9Y478+Q13131+Q9UGI9). Briefly: AMP-dependent Kinase enzyme assay. An in vitro enzyme assay that detects ADP turnover that is directly proportional to AMPK activity. This uses naive AMPK that is activated during the assay with MK-8722. It counts as functional. The following applies: 30 µM.

In assay [4] the target is Sialic acid-binding Ig-like lectin 9 (Homo sapiens) (UniProt Q9Y336). In words: Hs-Siglec9 ALPHAscreen SOP 20170721. The following applies: 10 µM.
The next assay has as its system Trypanosoma cruzi. In words: Trypanosoma cruzi phosphomannomutase and mannose-1-phosphate guanylyltransferase assay. Type of assay: functional. The following applies: 10 µM.
Assay [5] deals with T2, Arginase-2, mitochondrial (Homo sapiens) (UniProt P78540).
T2 sequence (whole entry): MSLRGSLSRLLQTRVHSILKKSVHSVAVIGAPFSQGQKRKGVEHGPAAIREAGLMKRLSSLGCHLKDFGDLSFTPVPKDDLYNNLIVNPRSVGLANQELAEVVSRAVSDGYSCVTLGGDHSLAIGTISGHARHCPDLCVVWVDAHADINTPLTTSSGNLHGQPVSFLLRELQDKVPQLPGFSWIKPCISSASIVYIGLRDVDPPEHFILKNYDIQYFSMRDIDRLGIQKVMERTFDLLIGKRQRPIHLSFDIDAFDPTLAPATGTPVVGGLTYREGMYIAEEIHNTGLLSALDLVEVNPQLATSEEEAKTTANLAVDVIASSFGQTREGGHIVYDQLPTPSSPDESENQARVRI
Briefly: in vitro enzyme assay to detect the production of urea directly proportional to the activity of Arginase II. Note: in the data most compounds retested in dose-response had high values. It counts as functional. Conditions: 33.3 µM.

Assay [6] has as its target T3, Proteasome subunit beta (Trypanosoma cruzi) (UniProt O96673).
T3 sequence (whole entry): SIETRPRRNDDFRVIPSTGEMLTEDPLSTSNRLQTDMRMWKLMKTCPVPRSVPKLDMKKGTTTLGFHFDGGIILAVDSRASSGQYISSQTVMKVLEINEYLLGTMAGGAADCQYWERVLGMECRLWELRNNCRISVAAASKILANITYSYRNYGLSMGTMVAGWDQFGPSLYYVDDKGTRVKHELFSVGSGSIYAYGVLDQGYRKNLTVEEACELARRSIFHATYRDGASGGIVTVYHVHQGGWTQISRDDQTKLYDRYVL
Briefly: Trypanosoma cruzi proteasome chymotrypsin-like activity (TcProtChymo) assay. Note: in the data most compounds retested in dose-response had high values. The following applies: 9.37 µM. Type of assay: functional.

For another assay, the species on record is Homo sapiens. In words: To identify inhibition of the IFN signalling (Jak-Stat) pathway via expression of an eGFP reporter gene under the control of an IFN-stimulated response element (ISRE) containing MxA promoter. Type of assay: functional. Conditions: 30 µM.
In assay [7] the target is T4, Tyrosyl-tRNA synthetase, putative (Trypanosoma cruzi (strain CL Brener)) (UniProt Q4DSP6).
T4 sequence (whole entry): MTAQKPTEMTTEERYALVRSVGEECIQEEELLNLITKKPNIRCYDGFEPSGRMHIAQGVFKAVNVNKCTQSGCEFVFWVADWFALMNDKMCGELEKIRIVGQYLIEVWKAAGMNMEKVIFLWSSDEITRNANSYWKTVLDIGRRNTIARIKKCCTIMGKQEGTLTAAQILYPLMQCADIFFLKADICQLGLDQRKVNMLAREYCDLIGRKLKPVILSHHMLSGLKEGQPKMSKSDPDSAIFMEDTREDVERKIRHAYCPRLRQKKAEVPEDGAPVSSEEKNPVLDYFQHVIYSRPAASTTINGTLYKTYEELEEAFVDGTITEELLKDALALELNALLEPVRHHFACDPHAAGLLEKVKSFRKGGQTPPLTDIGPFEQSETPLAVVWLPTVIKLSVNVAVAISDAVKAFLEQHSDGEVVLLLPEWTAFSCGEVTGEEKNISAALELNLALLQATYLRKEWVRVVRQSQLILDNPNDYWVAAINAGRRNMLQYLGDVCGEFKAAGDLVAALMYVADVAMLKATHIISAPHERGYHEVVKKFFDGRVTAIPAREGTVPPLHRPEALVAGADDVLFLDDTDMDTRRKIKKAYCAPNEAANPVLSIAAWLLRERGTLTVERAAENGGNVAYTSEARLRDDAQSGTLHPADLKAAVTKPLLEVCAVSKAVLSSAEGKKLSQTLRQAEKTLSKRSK
Briefly: Trypanosoma cruzi tyrosyl tRNA synthetase (TcYRS) _High Tyrosine SOP. Note: in the data most compounds retested in dose-response had high values. Type of assay: functional. Conditions: 30 µM.

Assay [8] concerns the target T4, Tyrosyl-tRNA synthetase, putative (Trypanosoma cruzi (strain CL Brener)). Briefly: Trypanosoma cruzi tyrosyl tRNA synthetase (TcYRS) SOP. It counts as functional. Conditions: 30 µM.
For assay [9], the target named is Chromo domain-containing protein 1 (Saccharomyces cerevisiae (strain ATCC 204508 / S288c) (Baker's yeast)) (UniProt P32657). Briefly: ScCHD-1 Enzyme Inhibition Assay. Note: in the data most compounds retested in dose-response had high values. Type of assay: functional. The following applies: 30 µM.

Structures are written as SMILES. For some of these results: Measured potencies and affinities stand elsewhere.

Protein translocase subunit SecA (Escherichia coli (strain K12)), sequence (P10408 whole entry): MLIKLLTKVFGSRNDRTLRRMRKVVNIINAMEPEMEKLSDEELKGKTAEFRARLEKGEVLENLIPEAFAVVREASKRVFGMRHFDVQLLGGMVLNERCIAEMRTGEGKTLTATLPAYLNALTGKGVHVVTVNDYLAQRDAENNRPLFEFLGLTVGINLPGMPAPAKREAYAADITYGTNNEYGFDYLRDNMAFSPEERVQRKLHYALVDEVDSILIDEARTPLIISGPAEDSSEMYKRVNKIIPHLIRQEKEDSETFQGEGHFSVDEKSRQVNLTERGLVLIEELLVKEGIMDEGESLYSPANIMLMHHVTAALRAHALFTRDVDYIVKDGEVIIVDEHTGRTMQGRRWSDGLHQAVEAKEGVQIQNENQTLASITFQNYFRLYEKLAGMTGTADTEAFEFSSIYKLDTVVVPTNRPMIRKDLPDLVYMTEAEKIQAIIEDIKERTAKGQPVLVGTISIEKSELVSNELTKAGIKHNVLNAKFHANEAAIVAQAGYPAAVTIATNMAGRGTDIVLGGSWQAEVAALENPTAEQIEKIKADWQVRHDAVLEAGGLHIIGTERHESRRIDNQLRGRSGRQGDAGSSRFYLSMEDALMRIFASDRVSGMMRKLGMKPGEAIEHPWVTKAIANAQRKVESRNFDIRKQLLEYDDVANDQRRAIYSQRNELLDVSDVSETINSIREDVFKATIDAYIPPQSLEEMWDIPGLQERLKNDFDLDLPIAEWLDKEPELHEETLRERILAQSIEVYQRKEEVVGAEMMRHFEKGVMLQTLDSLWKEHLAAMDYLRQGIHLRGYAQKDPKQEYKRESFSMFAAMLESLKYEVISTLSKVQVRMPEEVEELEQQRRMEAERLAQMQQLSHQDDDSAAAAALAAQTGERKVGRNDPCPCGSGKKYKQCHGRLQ
Chromo domain-containing protein 1 (Saccharomyces cerevisiae (strain ATCC 204508 / S288c) (Baker's yeast)), sequence (P32657 whole entry, the tested form may be a part): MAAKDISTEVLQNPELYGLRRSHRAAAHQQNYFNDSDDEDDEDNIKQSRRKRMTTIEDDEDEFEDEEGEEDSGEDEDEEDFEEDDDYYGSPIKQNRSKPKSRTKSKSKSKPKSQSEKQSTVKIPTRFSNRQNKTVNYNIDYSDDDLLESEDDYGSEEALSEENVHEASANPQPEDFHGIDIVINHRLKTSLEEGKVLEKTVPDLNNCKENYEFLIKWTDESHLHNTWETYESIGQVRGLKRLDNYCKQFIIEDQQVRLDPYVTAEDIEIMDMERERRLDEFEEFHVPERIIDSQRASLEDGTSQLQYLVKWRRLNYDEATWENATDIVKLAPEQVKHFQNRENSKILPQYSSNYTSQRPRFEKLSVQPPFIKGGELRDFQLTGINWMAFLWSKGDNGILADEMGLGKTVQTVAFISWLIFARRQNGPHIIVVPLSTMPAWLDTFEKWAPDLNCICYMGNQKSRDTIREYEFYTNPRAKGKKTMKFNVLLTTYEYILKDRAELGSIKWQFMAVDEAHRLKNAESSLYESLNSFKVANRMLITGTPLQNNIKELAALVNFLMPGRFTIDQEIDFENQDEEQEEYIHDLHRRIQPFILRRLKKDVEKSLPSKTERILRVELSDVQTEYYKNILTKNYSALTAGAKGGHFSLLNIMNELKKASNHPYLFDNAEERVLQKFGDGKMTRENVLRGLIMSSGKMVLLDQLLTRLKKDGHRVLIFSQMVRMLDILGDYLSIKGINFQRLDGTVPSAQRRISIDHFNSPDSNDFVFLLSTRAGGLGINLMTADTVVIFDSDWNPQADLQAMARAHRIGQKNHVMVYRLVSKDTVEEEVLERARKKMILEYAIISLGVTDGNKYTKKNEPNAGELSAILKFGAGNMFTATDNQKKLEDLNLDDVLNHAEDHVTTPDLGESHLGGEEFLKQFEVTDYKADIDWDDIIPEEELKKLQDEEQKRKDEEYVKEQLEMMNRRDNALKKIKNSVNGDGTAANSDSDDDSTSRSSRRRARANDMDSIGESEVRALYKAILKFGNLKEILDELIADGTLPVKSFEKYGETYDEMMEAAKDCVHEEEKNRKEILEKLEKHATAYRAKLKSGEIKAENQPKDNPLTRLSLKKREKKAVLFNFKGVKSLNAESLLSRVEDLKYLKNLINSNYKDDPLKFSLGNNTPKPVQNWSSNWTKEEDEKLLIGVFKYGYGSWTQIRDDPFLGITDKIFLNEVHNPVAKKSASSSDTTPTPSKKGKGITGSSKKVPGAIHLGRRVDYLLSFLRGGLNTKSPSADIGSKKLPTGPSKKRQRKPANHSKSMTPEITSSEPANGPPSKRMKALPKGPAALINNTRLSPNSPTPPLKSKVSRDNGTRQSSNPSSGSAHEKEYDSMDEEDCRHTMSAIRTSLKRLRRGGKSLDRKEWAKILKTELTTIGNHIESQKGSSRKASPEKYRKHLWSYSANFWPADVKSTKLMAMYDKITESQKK
Sialic acid-binding Ig-like lectin 9 (Homo sapiens), sequence (Q9Y336 whole entry): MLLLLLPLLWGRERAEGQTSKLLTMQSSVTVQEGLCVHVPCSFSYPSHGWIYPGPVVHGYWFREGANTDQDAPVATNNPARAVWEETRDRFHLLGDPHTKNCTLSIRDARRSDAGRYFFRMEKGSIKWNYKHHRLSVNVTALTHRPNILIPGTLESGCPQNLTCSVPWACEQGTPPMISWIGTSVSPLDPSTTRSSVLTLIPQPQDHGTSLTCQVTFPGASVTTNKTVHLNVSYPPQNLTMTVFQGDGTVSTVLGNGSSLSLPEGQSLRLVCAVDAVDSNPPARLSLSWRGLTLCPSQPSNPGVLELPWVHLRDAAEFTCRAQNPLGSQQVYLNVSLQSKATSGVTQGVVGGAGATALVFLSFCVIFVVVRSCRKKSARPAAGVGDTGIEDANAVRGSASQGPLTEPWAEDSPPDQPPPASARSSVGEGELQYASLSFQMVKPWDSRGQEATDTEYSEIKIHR

As for `CC1CCN(CCNC(=O)c2ccccc2N2CCOCC2)CC1`, the Percent Effect in assay [1] is 0.622%; in [2], 11%; in [3], -2.96%; in assay [4], 1.48%; with Trypanosoma cruzi it was -1.98%; in assay [5], -2.79%. Further, the Percent Effect in assay [6] was 24.1%; in the assay filed under Homo sapiens, 5.31%; in assay [7], 13.5%; in assay [8] it was 16.1%; in assay [9] it was -2.45%.

As to `CCCS(=O)(=O)c1ncc(CN2CCC(CO)CC2)n1CC1CCCO1` (stereo unspecified), the Percent Effect in assay [1] is 0.687%; in [2], -6.94%; in assay [3], -2.25%; in assay [4], -1.43%; in the assay on Trypanosoma cruzi, -5.34%; in assay [5], 0.442%. For the same compound, the Percent Effect in assay [6] was 4.74%; in the assay listed under Homo sapiens it was -4.14%; in [7], 0%; in assay [8], -7.69%; in [9] it was 5.71%.

In the case of `O=C(CCn1cnnc1)N1CCCC(c2ncc[nH]2)C1` (stereo unspecified), the Percent Effect was 1.63% in assay [1]; 5.48% in assay [2]; 11.6% in [3]; 0.524% in assay [4]; -6.27% in the assay on Trypanosoma cruzi; 2.27% in assay [5]. The Percent Effect in assay [6] is 8.52%; in the assay listed under Homo sapiens, 6.13%; in assay [7] it was 3.23%; in assay [8] it was 12.5%; in assay [9], -7.06%.

In the case of `CN(C)c1ccc(CNc2cncc(-n3cccn3)n2)cc1`, the Percent Effect in assay [1] is -3.75%; in assay [2] it was 5.2%; in [3], 0.00463%; in assay [4], 7.28%; in the assay with Trypanosoma cruzi it was 3.75%; in assay [5], -6.05%. Further, the Percent Effect in assay [6] came out at 6.25%; in the assay filed under Homo sapiens, 9.83%; in [7] it was 2.91%; in assay [8], 12.2%; in [9], 72%.

Take `COC(=O)CCC(=O)N1CCc2[nH]nc(-c3ccc4c(c3)OCO4)c2C1`: the Percent Effect in [1] was -2.09%; in [2] it was 8.11%; in assay [3], 6.85%; in [4] it was 21.3%; in the assay with Trypanosoma cruzi, 5.18%; in assay [5], 11.2%. The Percent Effect in assay [6] is 0.258%; in the assay filed under Homo sapiens, -7.33%; in assay [7] it was 2.15%; in assay [8], 6.17%; in assay [9], -11.9%.

On to `Cc1cc(CN2CCOC(CN(C)C)C2)no1` (stereo unspecified), for which the Percent Effect in assay [1] is -5.93%; in assay [2], 5.41%; in assay [3] it was -1.25%; in [4], 0.559%; in the assay with Trypanosoma cruzi, -4.92%; in assay [5], 1.66%. Further, the Percent Effect in [6] was -2.15%; in the assay listed under Homo sapiens it was 14.9%; in [7], 1.98%; in assay [8], 1.22%; in assay [9], 6.53%.

In the case of `CCc1nc(CN2CCCN(Cc3cnn(C)c3)CC2)no1`, the Percent Effect is 2.29% in [1]; 5.48% in assay [2]; -1.06% in assay [3]; 0.0732% in assay [4]; -2.35% in the assay with Trypanosoma cruzi; 0% in assay [5]. Further, the Percent Effect in assay [6] is 17.2%; in the assay filed under Homo sapiens, 3.79%; in [7], 4.3%; in [8], 12.5%; in [9] it was -13.7%.

`Cc1cc(C(=O)N2CC[C@@H]3CN(c4ncccn4)CCO[C@@H]3C2)c(C)o1`: the Percent Effect in [1] was -0.56%; in assay [2] it was 16.2%; in assay [3], -3.77%; in [4] it was -14.6%; with Trypanosoma cruzi it was 0.0978%; in [5], 6.69%. For the same compound, the Percent Effect in assay [6] is 29%; in the assay filed under Homo sapiens, -4.39%; in assay [7], 6.49%; in [8], 20.5%; in [9], -4.19%.

As for `O=C(c1ccccn1)N1CCc2nc(-c3cnccn3)nc(O)c2C1`, the Percent Effect in assay [1] was 0.65%; in [2], 12.2%; in assay [3], 8.6%; in assay [4], 0.354%; with Trypanosoma cruzi it was -3.36%; in assay [5], -0.232%. For the same compound, the Percent Effect in assay [6] is 11.7%; in the assay listed under Homo sapiens it was 14.4%; in assay [7], 4.3%; in assay [8], 14.3%; in assay [9], -12.2%.

For `Cc1cnn(CCC(=O)N2CCOC(c3nc(C(C)(C)C)n[nH]3)C2)c1` (stereo unspecified), the Percent Effect is -3.54% in [1]; -6.94% in [2]; 7.25% in assay [3]; 3.02% in assay [4]; -3.6% in the assay with Trypanosoma cruzi; -0.883% in assay [5]. Moreover, the Percent Effect in [6] is 5.26%; in the assay filed under Homo sapiens, 20.6%; in assay [7] it was -1.05%; in assay [8] it was -10.3%; in [9], -1.3%.

Regarding `O=C(NC1CCCN(c2ncccn2)C1)c1ccoc1` (stereo unspecified), the Percent Effect was -3.61% in [1]; 23.7% in [2]; -4.63% in assay [3]; -9.78% in assay [4]; -0.487% in the assay on Trypanosoma cruzi; 2.37% in assay [5]. In addition, the Percent Effect in [6] is 8.34%; in the assay filed under Homo sapiens, 8.15%; in assay [7], 3.19%; in assay [8], 15.6%; in assay [9] it was -9.61%.
